Records with an inconclusive call do not appear. Where a call stands in place of a potency, no number is given. Active and inactive are the calls of the source. Calls follow the shape of the full dose curve.

Here are results for one compound from PubChem BioAssay (Tox21).

The assay is described as follows: p53 small molecule agonists, cell-based qHTS assay with rat liver microsomes (AID 1963578). A digest of the protocol: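 p53RE-bla cells, 4,000/well, pre-incubated 5 h, then given compounds plus rat liver microsomes (0.5 mg/mL final) and NADPH (0.5 mg/mL final). Incubation 16 h at 37 C; beta-lactamase reporter read by LiveBLAzer fluorescence after 2 h at room temperature.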
On the technique in general: Quantitative high-throughput screening tests each substance at several concentrations.

As to `Oc1cccc(-c2ccccc2)c1`, the Potency result was “inactive”.
